High-throughput results: PubChem, Center for Chemical Genomics, University of Michigan
HIV TAR-Tat = HIV-1 TAR-Tat binding disruption | HIV-1 TAR RNA, Tat peptide displacement FRET; hits give high values | z-score (no concentration beside the values) | 100,000 tested, 0.6% active | AID 1259389; active = z-score of 3 or more in at least 2 runs
CDC25B-CDK2 inh = human CDC25B-CDK2/CyclinA binding inhibition; 94,000 tested, 0.72% active; AID 1259370; HTRF CDC25B-CDK2/CyclinA binding, anti-His/anti-Flag; hits give high values; P30305+P24941; z-score (test concentration not listed); in the data active = z-score above about 3.2
Active calls of the source: *; . = not tested or not shown. Sampled rows, rich in hits. Any-hit rate of the full collection: about 0.93%.

SMILES | HIV TAR-Tat | CDC25B-CDK2 inh
O=C1Nc2ccccc2S(=O)(=O)N1Cc1ccc(F)cc1 | 1.2 | .
CCOC(=O)c1nn(-c2ccc(Cl)cc2)c(=O)c(C#N)c1C | 0.3 | -1.2
Cc1ccc(CNS(=O)(=O)c2ccc3c(c2)C(C(C)C)C(=O)N3)cc1 (stereo not drawn) | -0.59 | .
C[C@@H]1O[C@@H](OC2O[C@@H](COc3cc(O)c4c(=O)cc(-c5ccc(O)cc5)oc4c3)[C@@H](O)[C@@H](O)[C@@H]2O)[C@H](O)[C@H](O)[C@H]1O (stereo partly drawn) | 1.2 | .
Cn1c(C(=O)N2CCN(C(=O)c3ccco3)CC2)cc2c(=O)n(C)c3ccccc3c21 | 1.1 | -1.7
Oc1ccccc1C1CC(c2ccccc2)=NC(c2cccs2)N1 (stereo not drawn) | 0.81 | -0.18
COc1ccc(-c2cc(C(=O)OC(C)C)c3cc(Br)ccc3n2)cc1 | . | 15*
Cc1ccc(S(=O)(=O)Nc2c3ccccc3c(O)c3c4c(oc23)CC(C)(C)CC4=O)cc1 | . | 18*
COc1cccc(C2CC(=O)N3CN(c4ccc(OC)cc4OC)CSC3=C2C#N)c1 (stereo not drawn) | -0.1 | 5.9*
CCN(CC)CCNC(=O)C1CCN(c2ncnc3onc(C)c23)CC1 | 2.9 | .
CCOCCCNC(=O)Cn1nc(C)n2cccc2c1=O | 2.3 | -1.2
CCOC(=O)[C@@H]1Nc2ccc(C(=O)O)cc2[C@@H]2C=CC[C@H]12 | 17* | 15*
COc1ccccc1C1c2c(-c3ccccc3)n[nH]c(=O)c2Nc2nnnn21 (stereo not drawn) | 0.89 | -1.3
CC1(C)CC(=O)c2c(oc3ccc(NS(=O)(=O)c4ccc(Br)cc4)cc23)C1 | -0.3 | -0.39
CCc1c(C)nc2nc(Cc3cccc(F)c3)nn2c1NCc1ccc2c(c1)OCO2 | 1.1 | .
Cc1ccccc1-c1noc(-c2nnn(-c3cccc(F)c3)c2N)n1 | -0.13 | .
COc1ccc2c(c1)Cc1sc(NC(=O)c3ccc(OC)c(OC)c3)nc1-2 | -0.93 | 19*
CC1CN(C(=O)Nc2ccc(F)cc2)c2cc(Cl)ccc2O1 (stereo not drawn) | 0.53 | -2.6
O=C(NCc1cccs1)C(=O)NCC(c1cccs1)S(=O)(=O)c1ccc(F)cc1 (stereo not drawn) | -0.15 | .
Nc1oncc1-c1ccc(Br)cc1 | 1.6 | -0.72
CCOC(=O)N1CCN(c2ccc([N+](=O)[O-])s2)CC1 | 5.2* | .
CCOc1ccccc1CN(CCc1ccc2c(c1)OCO2)Cc1cccnc1 | . | -0.39
CC(CC(=O)NCc1ccco1)CC1=NS(=O)(=O)c2ccccc2N1 (stereo not drawn) | 9.5* | .
CCCCCNC(=O)Cn1c(=S)[nH]c2ncccc2c1=O | . | -1.8
COC(=O)c1c(OC)cc2c(c1C)Oc1c(Cl)c(OC(C)=O)c(Cl)c(C)c1C(=O)O2 | -0.25 | .
SMILES | HIV TAR-Tat | CDC25B-CDK2 inh
O=C1c2cccnc2C(Nc2cccc(Br)c2)N1Cc1ccco1 (stereo not drawn) | 0.45 | .
O=C1C[C@@H](c2ccc(O)c(O)c2)Oc2cc(O[C@H]3O[C@@H](CO)[C@H](O)[C@@H](O)[C@@H]3O)cc(O)c21 | 3.2 | .
Nc1ccc(-c2nc3ccc(-c4nc5ccc(N)cc5[nH]4)cc3[nH]2)cc1 | . | 9.9
COc1ccc2c(c1OC)C(=O)O[C@@H]2[C@H]1c2c(cc3c(c2OC)OCO3)CCN1C | 4.3 | -1.4
Oc1ccc(-c2nc(-c3ccccc3)c(-c3ccc(O)cc3)[nH]2)cc1 | -1.7 | -1.4
C=Cc1c(C)/c2[n-]/c1=C\c1[n-]c(c(CC)c1C)/C=c1\[n-]c3c(c1C)C(=O)C(C(=O)[O-])C=3c1[n-]c(c(C)c1CCC(=O)[O-])\C=2.[Cu].[Na+].[Na+] (stereo not drawn) | 23* | .
CC1CCN(c2cc(NCCCN(C)C)c3c4c(onc24)-c2ccccc2C3=O)CC1 | 16* | 1.8
Cc1cccn2c(=O)c(C(=O)N3CCCC3)cnc12 | -1.4 | .
CCOC(=O)c1nc2ccccc2n(C(C)=O)c1=O | 0.02 | 19*
CC1=CC(C)(C)N(C(=O)CSc2nnc3sc4ccccc4n23)c2ccccc21 | . | -1.1
Oc1ccc2ncccc2c1C(Nc1ccccn1)c1ccc(Cl)cc1 (stereo not drawn) | 2.1 | 2.6
CCCOC(=O)CSc1nc2c(cc1C#N)CCC2 | -1 | -1.2
Cc1ccc([C@H]2C(C#N)=C(N)Oc3cc(C)oc(=O)c32)o1 | . | -0.62
CSc1ncc(C(=O)Nc2c(C)cc(C)cc2C)c(C)n1 | -4.4 | .
O=C1c2cccc(O)c2C(=O)c2c(O)cc(CO)cc21 | 6.2* | .
Cc1cccc(OCc2cc(=O)n3nc(-c4ccco4)sc3n2)c1C | 35* | -0.31
Cc1c2c(=O)n(-c3nc4ccccc4s3)nc-2cc(O)n1CCc1cnc[nH]1 | 26* | -0.36
CCc1nnc2sc(-c3ccncc3)nn12 | -0.64 | -0.05
CN1CSC2=C(C#N)C(c3cccc(OCc4ccccc4)c3)CC(=O)N2C1 (stereo not drawn) | -1.9 | 3.4*
COCCNc1cc(N2CCN(C)CC2)c2noc3c2c1C(=O)c1ccccc1-3 | 1.6 | -2.5
O=C(NC1COc2ccccc2C1)N1CCN(c2ccccn2)CC1 (stereo not drawn) | 1.4 | .
NC[C@H](O)c1ccc(O)c(O)c1 | 27* | 5.9*
Nc1c(-c2nc(-c3ccccc3)cs2)c2ccccn2c1C(=O)c1cccs1 | 0.36 | 25*
CCN(CC)c1ccc(NS(=O)(=O)c2ccc(-c3ccc(=O)[nH]n3)o2)c(C)c1 | -3.3 | .
O=C1Nc2cc(Cl)ccc2SC2CCCCC2O1 (stereo not drawn) | . | 20*
